Bioassay records (PubChem BioAssay)
NPC1 prom act: activators of NPC1 promoter; Huh7 NPC1 promoter luciferase reporter, 24 h; Potency, µM (series often up to 9.22 µM), usual class: activators; 320,000 tested, 2.4% active; AID 485313; further: nearly all actives have a fitted effect of over 60% in size
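NPC1 promoter–luciferase Huh7 cells; 24 h compound; luminescence.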
FLuc modulator: firefly luciferase modulation, counter-screen for miR-21 project; AID 588342; P08659; purified FLuc, Km substrates, luminescence inhibition; Potency, µM (doses to about 57.5 µM), hits mostly inhibitors; 360,000 tested, 6.9% active; further: nearly all actives have a fitted effect of over 55% in size
Target sequence (P08659 whole entry, looked up): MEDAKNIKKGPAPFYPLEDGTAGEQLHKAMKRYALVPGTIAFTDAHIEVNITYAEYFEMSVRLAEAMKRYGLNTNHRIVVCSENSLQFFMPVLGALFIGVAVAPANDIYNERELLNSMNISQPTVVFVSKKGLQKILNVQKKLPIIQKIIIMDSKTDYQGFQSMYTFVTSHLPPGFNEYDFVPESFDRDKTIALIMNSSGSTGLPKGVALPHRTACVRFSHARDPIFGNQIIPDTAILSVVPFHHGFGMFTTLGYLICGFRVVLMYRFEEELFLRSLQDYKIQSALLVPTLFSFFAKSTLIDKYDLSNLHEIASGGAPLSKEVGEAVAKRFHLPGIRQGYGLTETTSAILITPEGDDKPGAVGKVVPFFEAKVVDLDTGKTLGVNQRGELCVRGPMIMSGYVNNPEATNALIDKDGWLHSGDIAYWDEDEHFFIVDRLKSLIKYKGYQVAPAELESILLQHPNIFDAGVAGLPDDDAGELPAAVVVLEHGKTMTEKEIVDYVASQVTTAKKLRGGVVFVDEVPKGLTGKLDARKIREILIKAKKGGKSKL
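Purified P. pyralis luciferase (10nM final) with 10uM D-luciferin and 10uM ATP (Km levels) in 50mM Tris acetate pH 7.5, 10mM Mg acetate, 0.01% Tween-20, 0.05% BSA; qHTS 6-point titration, ~60 µM downward; luminescence read.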
Luc counter: blocks Kinase-Glo luciferase, a counter-screen artifact | AID 1379 | 200,000 tested, 0.28% active | Potency, µM (highest dose often 38.3 µM), usual class: inhibitors | Kinase-Glo luciferase, ATP luminescence, 8 min | Q27757; further: nearly all actives have a fitted effect of over 60% in size
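Recombinant Kinase-Glo luciferase, 10 uM ATP (linear range), luciferin; imidazole pH 7.2 / KCl / MgCl2 / Tween / BSA buffer; 8 min RT; luminescence.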
SMN2 splice enh: enhancers of SMN2 splice variant expression | HEK293 SMN2-luciferase splicing reporter, luminescence, 30-36 h | Potency, µM (top dose mostly 46.1 µM), most hits filed as activators | 210,000 tested, 2.8% active; further: nearly all actives have a fitted effect of over 55% in size
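HEK293 cells carry an SMN2 […]–luciferase reporter in which exon 7 inclusion puts luciferase in frame. Cells were plated 10-12 h before compound addition, then incubated 30-36 h at 37C. ONE-Glo luminescence was read; sodium butyrate at 4.5 mM final served as control.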
ELG1 genotoxic: genotoxicity induction in ELG1-luciferase HEK293T cells | HEK293T ELG1-luciferase reporter, luminescence, 16 h | Potency, µM (doses to about 46 µM), usual class: activators | 330,000 tested, 1.3% active | AID 504466; further: nearly all actives have a fitted effect of over 60% in size
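Screening used a luciferase reporter fused to human ELG1 in HEK293T cells. Luminescence was read on a CCD plate imager after 16 hr exposure and 30 min ONE-Glo incubation.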
Rab9 prom act: activators of Rab9 promoter | Huh7 Rab9 promoter-luciferase reporter, luminescence, 24 h | Potency, µM (top dose mostly 9.22 µM), hits mostly activators | 320,000 tested, 2.8% active | AID 485297; further: nearly all actives have a fitted effect of over 60% in size
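Huh7 reporter line, Rab9 promoter upstream of luciferase. Compound exposure 24 h at 37 °C in reduced-serum medium with 10% FBS. Read-out: luminescence.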
A number is an active result; ! = a repeat was not active; [ ] = dose if it differs, or a comment. An excerpt weighted towards active compounds, which were near 7.3% of everything screened. The call rests on the fitted dose curve; in most records, active means well fitted curve in the direction sought with a large enough effect; inconclusive means small, poorly fitted or top-dose-only effect, or another doubt; inactive means no such curve, though single readings can be large; an effect the other way counts as inactive or inconclusive.

`COc1ccc(CCN2C(=NC(=O)CCC(=O)O)SC3CS(=O)(=O)CC32)cc1OC` (configuration not stated) gave NPC1 prom act inactive, FLuc modulator 26.9µM, Luc counter inactive, SMN2 splice enh inactive, ELG1 genotoxic inactive and Rab9 prom act inactive.
Screening Cc1ccc(C)c(NS(=O)(=O)c2ccc(NC(=O)CSc3ccc(Cl)cc3)cc2)c1 returned NPC1 prom act inactive, FLuc modulator inactive, Luc counter inactive, SMN2 splice enh inactive, ELG1 genotoxic inactive and Rab9 prom act inactive.
Screening CCN(CC)c1ccc(/C=N/Nc2ccccc2)c(O)c1 returned NPC1 prom act inactive, FLuc modulator 21µM, Luc counter inactive, SMN2 splice enh inactive, ELG1 genotoxic inactive and Rab9 prom act inactive.
CCOc1ccc(N2C(=O)c3cccnc3C2Nc2ccc(F)cc2)cc1 (configuration not stated) was read as NPC1 prom act inactive, FLuc modulator inactive, Luc counter inactive, SMN2 splice enh inactive, ELG1 genotoxic inactive and Rab9 prom act inactive.
Screening CCCCOC(=O)c1ccc(Nc2ccc([N+](=O)[O-])cn2)cc1 returned NPC1 prom act inactive, FLuc modulator inactive, Luc counter inactive, SMN2 splice enh inactive[1.84 µM], ELG1 genotoxic inactive and Rab9 prom act inactive.
Screening CC#CCCCC(=O)Nc1ccccc1C(=O)O returned NPC1 prom act inconclusive, FLuc modulator 19µM, Luc counter inactive, SMN2 splice enh inconclusive, ELG1 genotoxic inconclusive and Rab9 prom act inconclusive.
`Cc1ccc(S(=O)(=O)c2cn(C)c3cc(N4CCCC(C)C4)c(F)cc3c2=O)c(C)c1` (configuration not stated) gave FLuc modulator inactive.
For CCOC(=O)C1CCN(C(=O)Cn2nc(CC)n3c(cc4sccc43)c2=O)CC1 the results were FLuc modulator inactive and SMN2 splice enh inactive.
Cc1cccc(C(=O)Nc2ccc(C(=O)OCc3cc(=O)n4c(C)csc4n3)cc2)c1 was read as FLuc modulator inactive.
For O=C(N/N=C/c1coc2ccccc2c1=O)c1cc(Br)ccc1O the results were NPC1 prom act inactive, FLuc modulator inactive, ELG1 genotoxic inactive and Rab9 prom act inactive.
`COc1cccc(C(=O)Nc2cccc(NC(C)=O)c2)c1` gave NPC1 prom act inactive, FLuc modulator inconclusive, Luc counter inactive, SMN2 splice enh inactive, ELG1 genotoxic inactive and Rab9 prom act inactive.
For CCOc1ccccc1NC(=O)Nc1ccc(Cl)cc1 the results were NPC1 prom act inconclusive, FLuc modulator 21µM, Luc counter inactive, SMN2 splice enh inactive, ELG1 genotoxic inactive and Rab9 prom act inactive.
Screening COc1cc(S(=O)(=O)N2CCN=C2c2ccccc2)ccc1F returned NPC1 prom act inactive, FLuc modulator inactive, Luc counter inactive, SMN2 splice enh 11µM, ELG1 genotoxic inactive and Rab9 prom act inactive.
For COc1ccc(Cl)cc1NC(=O)CN(C)C(=O)c1ccc2c(c1)OCCO2 the results were NPC1 prom act inactive, FLuc modulator inactive, ELG1 genotoxic inactive and Rab9 prom act inactive.
`COc1ccc(Nc2nnc(SCC(=O)N3CC(=O)Nc4ccccc43)s2)cc1` gave NPC1 prom act inactive, FLuc modulator 8.5µM, ELG1 genotoxic inactive and Rab9 prom act inactive.
Cc1cc(C)cc(NC(=O)Cn2c(=O)n(Cc3ccco3)c(=O)c3oc4ccccc4c32)c1 was read as FLuc modulator inactive.
For O=c1[nH]c2cc(Cl)c(Cl)cc2[nH]c1=O the results were NPC1 prom act inactive, Luc counter inactive, SMN2 splice enh 11µM! and Rab9 prom act inactive.
Screening CC1(C)CC(=O)C2=C(C1)c1c(ccc3ncccc13)NC2c1cccs1 (configuration not stated) returned NPC1 prom act inactive, FLuc modulator inactive, Luc counter inactive, SMN2 splice enh inactive, ELG1 genotoxic inconclusive and Rab9 prom act inactive.
`CCOC(=O)C1=C(CN2CCN(c3cc(C)ccc3C)CC2)NC(=O)NC1c1ccc(Cl)cc1` (configuration not stated) gave FLuc modulator inactive and SMN2 splice enh inactive.
COc1ccc(C(=O)c2c(O)cc(-c3ccc(OC)cc3)oc2=O)cc1 was read as NPC1 prom act inactive, FLuc modulator 16.9µM, Luc counter inactive, SMN2 splice enh inactive, ELG1 genotoxic inactive and Rab9 prom act inactive.
O=C(NCc1ccccc1)c1ccc2nc(N3CCOCC3)sc2c1 was read as NPC1 prom act inactive, FLuc modulator inconclusive, ELG1 genotoxic inactive and Rab9 prom act inactive.
COc1ccc(NC(=O)Cn2c(SCc3cccc(Cl)c3)nc3ccncc32)c(OC)c1OC was read as FLuc modulator inconclusive and SMN2 splice enh inactive.
Screening Cc1cc(/C=C2\SC(=S)N(C)C2=O)c(C)n1-c1cccc(O)c1 returned NPC1 prom act inconclusive, FLuc modulator 1.1µM, ELG1 genotoxic inconclusive and Rab9 prom act inactive.
Screening O=C(Nc1cccc(Cl)c1)Nc1ccccc1C(=O)O returned NPC1 prom act 0.562µM, FLuc modulator 0.849µM, ELG1 genotoxic inconclusive and Rab9 prom act 0.126µM.
`COc1cc(Cl)c(C)cc1NC(=O)Cn1ncc2c(=O)oc3ccccc3c21` gave FLuc modulator inactive and SMN2 splice enh inactive.
Screening COc1cc(/C=N/NS(=O)(=O)c2ccc(C)cc2)ccc1OCc1cccc(C(=O)O)c1 returned NPC1 prom act 2µM, FLuc modulator 0.426µM, Luc counter inactive, SMN2 splice enh 3.55µM, ELG1 genotoxic inactive and Rab9 prom act 0.891µM.
Screening Cc1ccc(Nc2ncccc2C(N)=O)cc1 returned NPC1 prom act 3.5µM, FLuc modulator inconclusive, Luc counter inactive, SMN2 splice enh 11µM, ELG1 genotoxic inconclusive and Rab9 prom act 2.8µM.
`O=C(NC1=NCCS1)c1cc(Cl)ccc1Cl` gave NPC1 prom act inactive, FLuc modulator inactive, ELG1 genotoxic inactive and Rab9 prom act inactive.
Screening CC(C)N1CCc2c(sc(NC(=O)c3nc4ccccc4s3)c2C(N)=O)C1 returned NPC1 prom act inactive, FLuc modulator 16.9µM, Luc counter inactive, SMN2 splice enh inactive, ELG1 genotoxic inactive and Rab9 prom act inactive.
`COc1cccc(NC(=O)COC(=O)c2c(C)nn(-c3ccccc3)c2C)c1` gave NPC1 prom act inactive, FLuc modulator 21µM, ELG1 genotoxic inactive and Rab9 prom act inactive.
O[C@H](CN1CCN(c2cccc(Cl)c2)CC1)C(c1ccccc1)c1ccccc1 was read as Luc counter inactive.
`Clc1ccccc1Cc1noc(CN2CCSCC2)n1` gave NPC1 prom act inactive, FLuc modulator inactive, Luc counter inactive, SMN2 splice enh inactive, ELG1 genotoxic inactive and Rab9 prom act inactive.
`O=C(c1ccc(-c2cc(Cl)ccc2Cl)o1)N1CCOCC1` gave NPC1 prom act inactive, FLuc modulator inconclusive, Luc counter inactive, SMN2 splice enh inactive, ELG1 genotoxic inactive and Rab9 prom act inactive.
Screening O=C(O)c1ccc(N=Nc2c(O)[nH]c3ccccc23)cc1 returned NPC1 prom act 0.1µM, FLuc modulator 0.43µM, ELG1 genotoxic inconclusive and Rab9 prom act inconclusive.
Screening Cc1c(/C=N/NC(=O)c2cc(=O)[nH]c(=O)[nH]2)c2ccccn2c1C(=O)c1ccccc1 returned NPC1 prom act inactive, FLuc modulator 23.9µM, Luc counter inactive, SMN2 splice enh inactive, ELG1 genotoxic inactive and Rab9 prom act inactive.
